Assay outcomes deposited in PubChem by several laboratories.
Rows were chosen to be rich in hits. Some 2.6% of all compounds tested hit in one or more screens of this group.
CF NFkB inh = inhibitors of PAF-induced NF-kB signaling, primary screen, cell-based, GFP fluorescence, uHTS; AID 588850, 2011; inhibition, % at 5 µM; KKLEB NF-kB-GFP reporter, GFP fluorescence overnight; 0.86% of 360,000 active;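 active = at least 50% inhibition at 5 µM, scaled per plate between neutral and stimulator controls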;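 also: PAF is a Pseudomonas aeruginosa culture filtrate used as stimulus; plate controls were PAF-stimulated DMSO wells for no effect and unstimulated DMSO wells for full effect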
TROY signal inh = inhibitors of TROY-driven NF-kB signaling, primary screen, Q293 LMP1-TROYcd cells, NF-kB luciferase, uHTS. 0.98% of 360,000 active. Q293 LMP1-TROYcd NF-kB luciferase reporter, 4 h. inhibition, % at 10 µM;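 active = compounds whose plate-normalised and pattern-corrected inhibition of the luciferase reporter signal at the single screening dose is 50% or more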
KKLEB cytotox = cytotoxicity in KKLEB CF airway cells, primary screen, cytotoxicity control for CF NF-kB inhibitor project, cell-based, uHTS, fluorescence assay plates | activity change (cytotoxicity), % at 5 µM | 0.36% of 360,000 active | KKLEB CF airway cells viability, ATPlite luminescence, overnight; stronger effect = lower value; cells stimulated with P. aeruginosa culture filtrate | AID 602141, 2011;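 active = corrected activity change at or below -50% at 5 µM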
LGR2 inh = inhibitors of bursicon-induced LGR2 CRE-luciferase signal, primary screen, cell-based, HEK293, CRE-luciferase reporter, bursicon stimulation. Drosophila bursicon receptor LGR2 (rickets). bursicon-stimulated, 4 h. 0.35% of 380,000 active. inhibition, % at 9.99 µM;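 active = drop in luminescence signal, shown as inhibition above about 50% in the replicate tests, limit read from the data, passing the limit was not always enough; inconclusive = probably only some replicates passing the limit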;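 also: agonist challenge used bursicon conditioned medium at about half maximal strength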
EWS-Fli inh = EWS/Fli-driven NR0B1 reporter inhibitors, primary screen, A673 cells, NR0B1 luciferase, luminescence, MLPCN library. viability-normalised. inhibition, % at 12.6 µM. 0.67% of 350,000 active. AID 651661, 2012;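 active = mean inhibition of at least 50% after viability correction, with every replicate also passing that limit; inconclusive = mean reaches 50% but only one of two replicates passes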;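 also: firefly luciferase signal divided by Alamar Blue viability fluorescence both relative to DMSO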
TWEAK-Fn14 inh = inhibitors of TWEAK-Fn14 signaling, primary screen, luciferase reporter cells, uHTS | TWEAK-stimulated Fn14 reporter cells, luciferase luminescence, 8 h | inhibition, % at 10 µM | 2% of 360,000 active; in the data active = inhibition above about 50%
Numbers without * were called inactive; ? = inconclusive; . = no result given.

SMILES	CF NFkB inh	TROY signal inh	KKLEB cytotox	LGR2 inh	EWS-Fli inh	TWEAK-Fn14 inh
O=C(NC[C@H]1N[C@H](CO)[C@@H]1c1ccc(C2=CCCCC2)cc1)c1cccc(F)c1	.	.	.	-5	24	.
COc1ccc(Cl)cc1N1C(=O)/C(=C/c2sccc2C)N=C1SCC(=O)NC1CC1	-17	-8	-3	-2	12	-10
CO[C@@H]1CC[C@@H]2CCOc3c(C#N)cccc3C(=O)N(C)C[C@H](C)C(=O)N(C)C[C@@H]1O2	.	.	.	-36	3	.
CCN(CC)S(=O)(=O)c1cc(NC(=O)C(=O)c2c(-c3ccccc3)cc3ccccn23)ccc1C	-7	13	-2	.	.	62*
S=C(NCc1ccccc1)Nc1cccc2ccccc12	7	-18	-12	-12	.	-24
N#CC1=C(N)Oc2cc(N)ccc2C1c1ccccc1F (stereo not given)	26	5	-17	1	55*	26
COc1ccc(S(=O)(=O)Nc2cccc(-c3ccc4nncn4n3)c2)cc1F	16	11	-40	-3	56*	2
CCOC(=O)c1sc(NC(=O)c2cc(-c3ccc(C)cc3)nc3ccccc23)c(C#N)c1C	50	49	-62*	.	.	62*
C[C@@H]1CN([C@@H](C)CO)C(=O)c2cc(NS(=O)(=O)c3cn(C)cn3)ccc2O[C@@H](C)CCCCO[C@H]1CN(C)C(=O)c1ccccc1	.	.	.	-5	0	.
COc1ccc(NC(=O)Nc2ccc3c(c2)CC(=O)N([C@@H](C)CO)C[C@H](C)[C@H](CN(C)S(=O)(=O)c2c(C)noc2C)O3)cc1	.	.	.	1	-13	.
COc1ccc(CC(=O)Nc2cccc(-c3nnc(-c4ccccc4)o3)c2)cc1OC	-18	69*	0	103*	.	102*
COc1ccc(CN(C)C[C@H]2Oc3c(NC(=O)CCCCCC(=O)Nc4ccccc4N)cccc3C(=O)N([C@@H](C)CO)C[C@@H]2C)cc1	.	.	.	18	.	.
CCc1ccc(CN(C)C(=O)CCc2nc3ccccc3n(-c3ccc(OC)cc3)c2=O)cc1	24	54*	-8	36	1	52*
O=C(Nc1ccccc1)NN(C(=O)CCl)c1ccccc1	70*	-4	-34	14	34	69*
CCC1CCCCN1S(=O)(=O)c1ccc(NC(=O)c2nc(S(C)(=O)=O)ncc2Cl)cc1 (stereo not given)	87*	83*	-74*	3	69*	77*
Cc1cc(C)c2c(N)c(C(=O)Nc3ncc(C)s3)sc2n1	-4	5	-69*	.	.	79*
CN(C)S(=O)(=O)c1ccc(C(=O)Nc2nnc(SCC(=O)N3CCOCC3)s2)cc1	-36	-11	7	-13	-13	2
c1cc(N2CCOCC2)ccc1-c1ccc2nncn2c1	-6	86*	-2	-8	4	90*
CCC(=O)C1CCCN(C(=O)c2ccc(OC3CCN(C(=O)CCOC)CC3)cc2)C1 (stereo not given)	-10	10	2	2	.	88*
O=c1c(C=NCCCO)c(-c2ccccc2)[nH]n1-c1nc2ccccc2s1	-12	34	-2	10	28	77*
COC(=O)C[C@@H]1CC[C@H]2[C@@H](COC[C@@H](O)CN2S(=O)(=O)c2ccccc2C)O1	.	.	.	-16	-5	.
CC(C)c1ccc(/C=N/NC(=O)c2ccccn2)cc1	-7	46	-41	75*	28	77*
CCOc1ccc(N(CC(=O)Nc2cccc(C)c2C)S(=O)(=O)c2c(C)[nH]c(=O)[nH]c2=O)cc1	-2	-22	-1	6	-6	-8
O=C(Nc1cc([N+](=O)[O-])ccc1Cl)C(Sc1ccccc1)c1ccccc1 (stereo not given)	5	-6	-1	13	32	-9
N#Cc1c(C#N)c(SSc2c(C#N)c(C#N)c(N)n2-c2ccccc2)n(-c2ccccc2)c1N	88*	1	-89*	2	51*	19
SMILES	CF NFkB inh	TROY signal inh	KKLEB cytotox	LGR2 inh	EWS-Fli inh	TWEAK-Fn14 inh
Cc1ccc(C(=O)Nc2ccc3ncccc3c2)cc1	-10	56*	-64*	74*	66*	94*
C[C@@H]1CN([C@@H](C)CO)C(=O)c2cc(C#Cc3ccc(F)cc3)cnc2O[C@@H]1CN(C)C(=O)Nc1ccc(F)cc1	.	.	.	.	-14	.
CCN(CC)C(=O)c1cccc(-c2csc(C(C)(O)c3ccc(OC)cc3)n2)c1 (stereo not given)	-4	39	-7	5	44	42
CCCNC(=O)Nc1ccc2c(c1)OC[C@@H](C)N(CCC(F)(F)F)C[C@H](C)[C@@H](OC)CN(C)C2=O	.	.	.	8	-3	.
O=C(Nc1ccc2c(c1)OCCO2)c1ccccn1	11	57*	-12	77*	30	79*
Cc1ccc(Cn2ncc3c(N4CCN(Cc5ccc(Cl)cc5)CC4)ncnc32)cc1	-1	26	-11	.	.	56*
COc1ccc(/C=C/C(=O)c2cc(F)ccc2OC(=O)c2ccccc2)cc1OC	53*	25	-20	.	.	-62
COc1ccc(OCCC(=O)Nc2nccs2)cc1	7	-2	-5	4	-3	12
COc1ccc2sc3c(=O)[nH]c4ccccc4c3c2c1	63*	9	-26	49	.	46
O=C(NCC[C@@H]1CC[C@@H](NS(=O)(=O)c2ccc(F)cc2)[C@@H](CO)O1)c1ccccc1F	.	.	.	1	-8	.
CO[C@@H]1CC[C@@H]2CCOc3c(C#N)cccc3C(=O)N(C)[C@H](C)C(=O)N(C)C[C@H]1O2	.	.	.	-1	-4	.
Cc1ccsc1C(=O)N/N=C/c1ccc2c(c1)OCO2	-17	-2	8	?	-37	55*
Cc1ccc(S(=O)(=O)Nc2ccc3c(c2)C(=O)N([C@@H](C)CO)C[C@@H](C)[C@@H](CN(C)C(=O)Nc2ccccc2)OCCCC[C@H](C)O3)cc1	.	.	.	-1	-6	.
O=C(c1cccs1)N1CCN(C(=O)c2cccs2)C1=S	43	29	-4	?	-1	70*
CC/C(=N\Nc1ccccc1[N+](=O)[O-])c1ccc(O)cc1	17	53*	-1	-8	0	5
COc1ccccc1-c1ccc([C@H]2[C@@H](CO)N(C(C)=O)C23CN(C(C)=O)C3)cc1	.	.	.	5	.	.
NS(=O)(=O)c1cnccc1Nc1cccc(F)c1	-5	-9	1	-1	8	3
O=C(COc1cccc(NC(=O)c2cccc([N+](=O)[O-])c2)c1)c1ccc(Br)cc1	4	39	2	.	.	71*
